Giardia FBPA inh – inhibitors of Giardia lamblia fructose-1,6-bisphosphate aldolase; purified Giardia FBPA; Potency, µM (top dose mostly 59.6 µM), without a hit: at the highest dose activity, negative = inhibition, most hits filed as inhibitors; actives 0.71% (n = 290,000); AID 2451; active = well fitted inhibition curve with a large enough effect; inconclusive = small, poorly fitted or top-dose-only effect, or effect the other way; also: nearly all actives have a fitted effect of over 55% in size
Target sequence (A8B2U2 whole entry, looked up): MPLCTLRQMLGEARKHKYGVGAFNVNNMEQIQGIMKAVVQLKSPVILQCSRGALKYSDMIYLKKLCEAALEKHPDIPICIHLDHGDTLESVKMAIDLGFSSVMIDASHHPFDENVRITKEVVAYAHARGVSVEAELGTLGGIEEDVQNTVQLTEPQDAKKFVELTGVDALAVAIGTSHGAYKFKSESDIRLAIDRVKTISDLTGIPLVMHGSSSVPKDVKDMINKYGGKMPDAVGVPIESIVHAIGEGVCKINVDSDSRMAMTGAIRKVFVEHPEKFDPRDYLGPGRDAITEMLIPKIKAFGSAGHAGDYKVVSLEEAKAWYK
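Giardia FBPA (40 nM reagent) was preincubated 10 min at RT with compound (up to 57.5 uM final), then substrate plus GAPDH/TPI/NAD/arsenate coupling system with diaphorase/resazurin was added; resorufin fluorescence (525/598 nm) was read after 20 min.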
FMDV inh – blocks foot and mouth disease virus. Potency, µM (highest dose often 57.9 µM), inactives show top-dose activity change, negative = inhibition, actives largely listed as inhibitors. actives 1.2% (n = 410,000). AID 1159524. FMDV antiviral cell-based qHTS; calls by dose curve; tested in HEK293T cells; also: read-out not given here; nearly all actives have a fitted effect of over 45% in size
VACV Venus inh – vaccinia inhibition (Venus reporter); AID 720580; Potency, µM (doses to about 36.5 µM), for the others: top-dose activity change, negative = inhibition, hits mostly inhibitors; actives 0.46% (n = 330,000); Vaccinia virus Venus reporter expression, fluorescence; calls by dose curve; tested in A549 cells; also: nearly all actives have a fitted effect of over 30% in size
VACV mCherry inh – inhibitors of vaccinia virus infection (mCherry reporter signal). actives 0.63% (n = 310,000). Potency, µM (series often up to 36.5 µM), without a hit: top-dose activity change, negative = inhibition, actives largely listed as inhibitors. Vaccinia virus mCherry reporter infection, fluorescence; calls by dose curve; tested in A549 cells; also: nearly all actives have a fitted effect of over 35% in size
Numbers without * were called inactive; i = inactive; ? = inconclusive; . = no result shown; [ ] = dose if it differs, or a comment. Compounds with a hit are over-represented: about 2.2% of the library has one in this group of screens. % is scaled to controls: 0 for no effect and ±100 for the full control effect; potency is read from the fitted curve at half-maximal effect.

SMILES	Giardia FBPA inh	FMDV inh	VACV Venus inh	VACV mCherry inh
O=C(/C=C\Nc1ccccn1)c1ccccc1	2.4%	-81.1%	-17.6%	-21.1%
CNNC	11.2µM*	22.3%	7.2%	-0.5%
COc1cccc(C=NNC(=O)c2ccncc2)c1O	.	21.4%	?	1.58µM*
CC(NC(=O)c1cc(F)ccc1F)c1nnc2n1CCN(Cc1ccco1)CC2 (stereo not drawn)	.	-2.0%	-0.3%	-1.6%
Cc1occc1C(=O)NCCN1Cc2ccccc2OC(c2ccccc2F)C1 (stereo not drawn)	.	4.5%	2.1%	-8.8%
COc1cccc(OCc2cc(/C=N/Nc3ccc(C(=O)O)cc3)ccc2OC)c1	-5.1%	0.891µM*	5.2%[7.34 µM]	?
COC(=O)c1cc(CNC(=O)c2cccc(N(C)C)c2)cc(NC(=O)c2ccccc2Cl)c1	.	-2.6%	-19.0%	-12.4%
COc1cc(OC)c2cc(C(=O)N/N=C/c3cccc(OC)c3O)[nH]c2c1	10.5%	-24.6%	-25.7%	11.2µM*
NC(C(=O)O)c1cc(O)cc(O)c1 (stereo not drawn)	.	4.9%	-9.6%	i
COc1cccc(/C=N/NC(=O)COc2cccc3cccnc23)c1O	17.9%	-8.2%	-25.3%	12.6µM*
CC(=O)Nc1ccc(OCC(O)Cn2c3ccccc3c3ccccc32)c(C)c1 (stereo not drawn)	-13.1%	22.4µM*	?	?
COc1cc(/C=C/C(=O)c2ccc3c(c2)OCCO3)cc(OC)c1OC	3.6%	?	.	.
CCc1cccc2c(C(O)c3c[nH]c4ccccc34)c[nH]c12 (stereo not drawn)	.	.	57.6%	-6.1%
Cc1ccc2nc(-c3ccc(SCC(=O)Nc4nc(C)cs4)nc3)[nH]c2c1	0.2%	29.5%	?	?
COc1cccc(/C=N/NC(=O)N/N=C/c2cccc(OC)c2O)c1O	0.7%	6.8%	-18.7%	-12.7%
CSc1ccc(-c2ccc3c(c2)CC(CNC(=O)Cn2nc(C)nc2C)O3)cc1 (stereo not drawn)	.	-8.2%	-5.4%	-14.3%
COc1ccc(-c2oc3ccc(C)cc3c(=O)c2O)cc1OC	2.2%	.	.	.
Cc1c(C(=O)Nc2cccc(C(F)(F)F)c2)sc2nc3n(c(=O)c12)CCCC3	.	17.8µM*	-20.6%	-24.2%
Oc1cccc(C(Nc2ccccn2)c2ccc3cccnc3c2O)c1Cl (stereo not drawn)	.	-24.4%	?	?
COc1ccc(/C=C/C(=O)Nc2cccc(S(=O)(=O)NC3=NCCCCC3)c2)cc1OC	.	39.8µM*	.	.
CCOC(=O)c1nnc(-c2ccccc2)nc1Sc1ccccc1Cl	-6.5%	25.1µM*	-37.9%	.
CCN(Cc1ccncc1)Cc1ccc2c(c1)CN(C(=O)c1ccccc1)CCO2	.	-2.3%	5.5%	-6.7%
COc1ccc(C2=Nn3c(nnc3-c3ccc(OC)cc3OC)SC2)c(OC)c1	0.7%	.	.	.
COc1cc(OC)cc(C(=O)OCC(=O)Nc2cccc(S(=O)(=O)NC3=NCCCCC3)c2)c1	.	22.4µM*	-17.5%	-7.2%
O=C(OCC(F)(F)F)[C@H](O)[C@@H](O)C(=O)OCC(F)(F)F	3.5%	.	.	.
SMILES	Giardia FBPA inh	FMDV inh	VACV Venus inh	VACV mCherry inh
COc1cc(CN2CCC3(CCC(CNC(=O)c4ccccc4)O3)CC2)cc(OC)c1 (stereo not drawn)	.	-9.6%	-6.4%	i
COc1cccc(/C=N/Nc2ccc(C(=O)O)cc2)c1O	-7.3%	3.55µM*	-13.2%	-8.6%
COC1OC(COC(=O)c2ccccc2)C(OC(=O)c2ccccc2)C1OC(=O)c1ccccc1 (stereo not drawn)	2.4%	-19.6%	.	.
Cc1cc(NC(c2cccnc2)c2ccc3cccnc3c2O)no1 (stereo not drawn)	-2.9%	?	15.8µM*	.
CCOC(=O)c1nnc(-c2ccccc2)nc1Oc1ccc(Cl)cc1	0.3%	15.8µM*	1.9%	.
O=C(COC(=O)c1ccc(O)cc1)Nc1cccc(S(=O)(=O)NC2=NCCCCC2)c1	4.8%	58.9%	-1.6%	-24.2%
O=C(NCc1nnc2n1CCN(Cc1ccccc1C(F)(F)F)CC2)c1ccncc1	.	-15.7%	-8.2%	i
O=C(NC(=S)/C(=C1\CCCCCN1)[N+](=O)[O-])c1ccccc1	.	12.6µM*	-6.2%	-16.2%
Oc1c(C(Nc2ccccn2)c2ccccc2)ccc2cccnc12 (stereo not drawn)	.	.	?	11.2µM*
COc1ccccc1-c1nnc(SCC(=O)NC2CCCCC2)o1	-2.9%	-1.7%	?	11.2µM*
O=C(N/N=C/c1cc(Br)cc(Br)c1O)c1ccncc1	16.0%	16.6%	?	7.94µM*
CC(NNC(=S)N1CCN(c2ccccn2)CC1)c1nccc2ccccc12 (stereo not drawn)	.	0.0%	?	?
COc1cccc(C(=O)Oc2ccc(/C=N/Nc3ccc(C(=O)O)cc3)cc2OC)c1	-4.9%	?	-12.0%	-25.5%
COCC1CCCN(Cc2ccc3c(c2)CN(C(=O)c2ccc(-c4ccc(C)o4)cc2)CCO3)C1 (stereo not drawn)	.	7.6%	-10.4%	-12.3%
COc1cc(/C=C/C(=O)c2ccc3c(c2)OCO3)cc(OC)c1OC	.	22.4µM*	.	.
COc1ccccc1-c1ccnc(-n2ncc(C(=O)NC(c3cccnc3)C(F)(F)F)c2C)n1 (stereo not drawn)	.	-23.8%	-26.7%	?
CCCc1sc(N/N=C/c2ccccn2)nc1-c1ccc(F)cc1	-16.6%	.	?	11.2µM*
O=C(COC(=O)c1ccc2ncsc2c1)NC(=O)C1CCCCC1	.	.	-13.8%	-9.2%
COc1cc(/C=C/C(=O)c2ccc(F)cc2)cc(OC)c1OC	-10.0%	25.1µM*	-9.2%	-0.4%
CC(NNC(=S)N1CCCCCC1)c1ccc2ccccc2n1 (stereo not drawn)	.	56.9%	-24.9%	5.62µM*
COc1cccc(/C=N/NC(=O)c2cc3c(OC)ccc(OC)c3[nH]2)c1O	-3.9%	-20.0%	?	?
Cc1cnc2c(C)ccc(C)c2c1/C=C/c1ccc(N(C)C)cc1	.	.	6.6%	14.4%
Cc1nc(N/N=C/c2ccccn2)sc1C	-21.8%	-29.9%	?	?
Oc1cccc(C(Nc2nccs2)c2ccc3cccnc3c2O)c1 (stereo not drawn)	?	-9.6%	?	15.8µM*
O=C(OC[C@H]1O[C@@H](OC(=O)c2cc(O)c(O)c(OC(=O)c3cc(O)c(O)c(O)c3)c2)[C@H](OC(=O)c2cc(O)c(O)c(OC(=O)c3cc(O)c(O)c(O)c3)c2)[C@@H](OC(=O)c2cc(O)c(O)c(OC(=O)c3cc(O)c(O)c(O)c3)c2)[C@@H]1OC(=O)c1cc(O)c(O)c(OC(=O)c2cc(O)c(O)c(O)c2)c1)c1cc(O)c(O)c(OC(=O)c2cc(O)c(O)c(O)c2)c1	.	-11.7%	10µM*	5.62µM*
Cc1ccc2nc(-c3ccc(SCC(=O)Nc4nnc(C)s4)nc3)[nH]c2c1	0.4%	35.6%	11.2µM*	?
CC(=O)Nc1ccc(OCC(O)Cn2c3ccccc3c3ccccc32)cc1 (stereo not drawn)	-2.1%	-15.5%	-17.2%	-12.7%
CCOc1ccc(C(=O)/C=C/c2cc(OC)c(OC)c(OC)c2)cc1	-12.2%	?	?	?
Cc1nc(Cl)c(C(=O)NC(=O)Nc2cccc(C(F)(F)F)c2)c(C)c1[N+](=O)[O-]	1.7%	22.4µM*	-2.6%	-12.7%
COc1cccc(/C=N/Nc2ccc(S(=O)(=O)O)cc2)c1O	2.2%	12.6%	.	.

Assay outcomes as filed in PubChem.
